According to the OligoGym collection:
Also: reference of the scale not given here.

Each sequence was assayed against CLEC9A (assay: pooled miR-30 sensor sort-seq; sequence = guide strand). Conditions: shRNA.
For TTCTCTTGACTGGTGTGCCAAA, the sensor-assay potency score (higher = more potent) was -1.18. In the case of ATAGTAACAACTTTCTCTGTTC, the sensor-assay potency score (higher = more potent) was -0.226. TCACAAGACAGCATGCTCCTGA gave a sensor-assay potency score (higher = more potent) of 0.87. TTAATCTTCCTCAAGCTGCCAG gave a sensor-assay potency score (higher = more potent) of 0.401. For TTTTCTTGCTGCTGCATCGCAA, the sensor-assay potency score (higher = more potent) was -0.454. In the case of TTAAACAATTCTCTTGACTGGT, the sensor-assay potency score (higher = more potent) was -0.125. In the case of TTTGTAGCAGCGTGGAACCTTC, the sensor-assay potency score (higher = more potent) was -0.937.

The sequences below were run against CLN3 in the same assay as above. Conditions: shRNA.
In the case of ATCGTGATGAGCTGTTGTGGGG, the sensor-assay potency score (higher = more potent) was -0.665. TCAAATCGTGATGAGCTGTTGT was tested, and the sensor-assay potency score (higher = more potent) was 0.182. AATCCCACTGACGAGAACCCGG gave a sensor-assay potency score (higher = more potent) of -0.766. AACAATTTGATGACGAGTGTGG gave a sensor-assay potency score (higher = more potent) of 0.272. In the case of AAGACCACACCACACAGGCTGG, the sensor-assay potency score (higher = more potent) was -1.35. In the case of AAATCGTGATGAGCTGTTGTGG, the sensor-assay potency score (higher = more potent) was -0.817. TTTCCCGATGTCCTCTTGTGGC gave a sensor-assay potency score (higher = more potent) of -1.44. Work on CAGAGTTGCAGTCAAATCGTGA yielded a sensor-assay potency score (higher = more potent) of -1.16. Work on TTGAACACTGTCCACCTTTCCC yielded a sensor-assay potency score (higher = more potent) of -0.845. GTGAGCAACAAGAAATAGCTGG showed a sensor-assay potency score (higher = more potent) of -0.754. Work on TTGTGGAAGGTGTTCACGTAGG yielded a sensor-assay potency score (higher = more potent) of -0.371. For TAGAGACAGAGTTGCAGTCAAA, the sensor-assay potency score (higher = more potent) was -1.26. For AATCGTGATGAGCTGTTGTGGG, the sensor-assay potency score (higher = more potent) was -0.0059. TGAGCAACAAGAAATAGCTGGC was tested, and the sensor-assay potency score (higher = more potent) was 0.625. TCTGCCAGCAGGAACACCAGGT gave a sensor-assay potency score (higher = more potent) of 0.0628. Sequence TCGTGATGAGCTGTTGTGGGGG has a sensor-assay potency score (higher = more potent) of -0.528. Work on TTGTGGCTAAGGATGTCGTGGG yielded a sensor-assay potency score (higher = more potent) of -0.303. Sequence TGGTCCAACAGAGGGAGCCGGG has a sensor-assay potency score (higher = more potent) of -1.78. Sequence TGACTCAGGGAAGTGTTCCAGA has a sensor-assay potency score (higher = more potent) of -0.693. TACAGCATCTGGTACCAGCGGT showed a sensor-assay potency score (higher = more potent) of -0.527. Sequence TTGCAGTCAAATCGTGATGAGC has a sensor-assay potency score (higher = more potent) of -1.19. In the case of AAGTAAACTACGACCAAGGGAA, the sensor-assay potency score (higher = more potent) was -0.0602. For TGGTACAGCATCTGGTACCAGC, the sensor-assay potency score (higher = more potent) was -1.94. For AACACTGTCCACCTTTCCCGAA, the sensor-assay potency score (higher = more potent) was -1.44.

Each sequence was assayed against CLN5 in the same assay as above. Conditions: shRNA.
For TTAACTTTATGCACCAAGGAAG, the sensor-assay potency score (higher = more potent) was -0.963. With TGTTCTTGAACTCTGCTCCAAA the sensor-assay potency score (higher = more potent) was -0.828. Sequence TACATAACTGATATGAACCATA has a sensor-assay potency score (higher = more potent) of -0.617. Work on TTTGGTTGAACATGTTTCCTGA yielded a sensor-assay potency score (higher = more potent) of 0.362. Work on TTCAATGTCATCATCACCCTCC yielded a sensor-assay potency score (higher = more potent) of 0.818. With TAGCTTGACAATAAGGATCAGG the sensor-assay potency score (higher = more potent) was -0.401. Work on TGTTTGTGCACAATCACTGCAT yielded a sensor-assay potency score (higher = more potent) of 0.594. TTTAACTTTATGCACCAAGGAA gave a sensor-assay potency score (higher = more potent) of -0.689. TAGTTGGTTTCTATGTTCTTGA was tested, and the sensor-assay potency score (higher = more potent) was -0.69.
